D1 antagonist = blocks dopamine activation of the human D1 receptor; activity change, negative = inhibition, % at 10 µM; hit rate 3.2% among 360,000; P21728; HEK293 TREx D1 cells, calcium flux, dopamine EC80; active compounds read low; in the data active = activity change below about -30%
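Kinetic fluorescence of a calcium dye serves as the read-out. D1-expressing Hek293 Trex cells, induced overnight at 30 C, are exposed to compound for 180 s before an EC80 dopamine addition, then read 180 s further.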
TRHR agonist = activates the human TRH receptor | TRHR cells, calcium flux fluo-8, FDSS agonist mode | activation, % at 2 µM | hit rate 0.18% among 360,000
Target sequence (P34981 whole entry, looked up): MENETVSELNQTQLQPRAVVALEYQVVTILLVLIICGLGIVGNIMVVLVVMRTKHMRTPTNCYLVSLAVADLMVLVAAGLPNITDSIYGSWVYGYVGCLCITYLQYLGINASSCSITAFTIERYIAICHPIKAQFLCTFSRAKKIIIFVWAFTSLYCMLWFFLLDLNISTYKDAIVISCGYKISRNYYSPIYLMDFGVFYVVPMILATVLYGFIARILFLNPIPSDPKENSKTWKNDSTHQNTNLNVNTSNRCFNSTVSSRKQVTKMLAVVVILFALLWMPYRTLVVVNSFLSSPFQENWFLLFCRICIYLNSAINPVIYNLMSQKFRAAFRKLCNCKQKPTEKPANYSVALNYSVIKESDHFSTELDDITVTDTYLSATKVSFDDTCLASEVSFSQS
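Steps: seed TRHR cells overnight; add fluo-8 no-wash Ca dye, RT 30 min–1.5 h; record 10 s baseline; pin-transfer compounds; monitor fluorescence 1 cycle/s for the agonist window. Calcium increases flag candidate agonists.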
D1 ag = activates the human D1 dopamine receptor | P21728 | HEK293 T-REx D1 cells, calcium flux, agonist mode | activation, % at 2 µM | hit rate 1% among 360,000
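Agonism was scored from calcium flux recorded over 180 s (1 read/s) after pintool compound addition, following a 10-cycle baseline. Cells were inducible force-coupled HEK293 TREx D1, plated overnight at 30 C and loaded with no-wash calcium dye.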
D1 potentiator = potentiators of human D1 dopamine receptor. AID 504651. P21728. HEK293 TREx D1 cells, calcium flux, dopamine EC20 potentiation. hit rate 0.036% among 360,000. potentiation, % at 10 µM; in the data active = potentiation above about 30%
TRHR PAM = allosterically enhances the human TRH receptor | TRHR cells, fluo-8 calcium fluorescence, EC20 TRH enhancement | P34981 | AID 493056 | hit rate 0.66% among 360,000 | enhancement, % at 2 µM; in the data active = enhancement above about 30%
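Enhancer read-out: after compound pinning and an initial kinetic agonist-mode read, an EC20 of TRH (10 nM final) was injected and fluo-8 calcium signal (Ex 480/Em 530) followed at 1 s/cycle for 100 cycles in TRHR-expressing cells.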
Of the large screens only hits and unclear results are named; the others gave an inactive call; ! = not active in a repeat. Shown are actives, neighbours in structure and some others; about 4.6% of the full set was active somewhere. Cut-off read from the data, not from the text of the source, unless noted: active = activation above about 30%; inactive = the rest.

COc1ccc(-c2noc(COc3ccc(C)c(C)c3)n2)cc1OC	D1 antagonist -45
Cc1ccc(C(C)C)c(OCCNCc2ccccc2)c1	D1 ag 53
COc1ccc(Cn2c(C3CCCCC3)nc3c(c(=O)c4ccccc4n3C)c2=O)cc1	D1 ag 42
COc1ccc(NC(=O)CSc2nc(-c3ccc(C)cc3)cc(C(F)(F)F)c2C#N)cc1	D1 antagonist -41.2
Cc1cc2c(s1)c1cnn(Cc3cccc([N+](=O)[O-])c3)c(=O)c1n2C	none
Cc1ccc(OCC(=O)Nc2ccc(C)c(S(=O)(=O)N3CCCCC3)c2)c([N+](=O)[O-])n1	none
O=C(c1cc2cc(Cl)ccc2[nH]1)N1CCc2ccccc2C1	D1 antagonist -57
O=S(=O)(c1ccc(Cl)cc1)N1CCN(c2nc(-c3cccc(Br)c3)nc3ccccc23)CC1	none
CCn1c2cc(C)sc2c2cnn(Cc3ccccc3F)c(=O)c21	none
CCc1c(C)c2cc(Cl)c(O)c(CN(CC)CC)c2oc1=O	TRHR PAM 38.1
CCOc1ccccc1OCC(=O)Nc1ccc(OC)c(S(=O)(=O)N2CCCCC2)c1	none
O=C(NCc1ccncc1)c1cc(F)c(F)cc1Cl	D1 antagonist -40
CCN(CC)c1ccc2cc(S(=O)(=O)c3ccc(Cl)cc3)c(=O)oc2c1	TRHR agonist 110, D1 ag 272
CN1C(=O)NC(c2ccc(C(F)(F)F)cc2)C2=C1CC(C)(C)CC2=O (configuration not stated)	D1 ag 31.6
C=CCNC(=S)NNc1nc2sc3c(c2c(=O)[nH]1)CC(C)(C)OC3	none
CCCCOc1ccc(C(=O)NCC(=O)N2CC(C)OC(C)C2)cc1 (configuration not stated)	none
Clc1ccc(Nc2nc(-c3ccccc3)c3ccccc3n2)c(Cl)c1	none
COc1ccc(N=Cc2c[nH][nH]c2=O)cc1	D1 antagonist -33
Oc1ccc(C[C@H]2CNCCN2CCCCC2CCCCC2)cc1	D1 ag 33.3
COCCNC(=O)C1CCC(CNS(=O)(=O)c2ccc3c(c2)CC(C)N3C(C)=O)CC1 (configuration not stated)	none
C[C@H](NC(=O)c1nc[nH]c1C(=O)NCC(=O)OCc1ccccc1)C(=O)OCc1ccccc1	none
CN1CCN(C(CNC(=O)c2c(F)cccc2F)c2ccc3c(c2)OCO3)CC1 (configuration not stated)	none
CC(=O)c1ccc(NS(=O)(=O)c2c(C)cc(C)cc2C)cc1	none
COc1ccc2occ(CC(=O)Nc3ccc(S(=O)(=O)Nc4nc(C)cc(C)n4)cc3)c2c1	none
Nc1c(C(=O)CSc2nccn2-c2cccc(F)c2)c(=O)[nH]c(=O)n1C1CC1	D1 antagonist -31
CCOC(=O)CCNCc1ccc(F)cc1	none
NS(=O)(=O)c1ccc(CCNC(=O)CCCNC(=O)c2ccc(Cl)cc2)cc1	D1 antagonist -33
COCCCNC(=O)c1ccc2c(c1)N(Cc1ccccc1)C(=O)c1ccccc1S2	none
CCn1c2ccccc2c2cc(NC(=O)c3ccc(Br)o3)ccc21	none
Cc1ccc(S(=O)(=O)N2CCC(C(=O)Nc3ccc4c(c3)OCO4)CC2)cc1	D1 antagonist -47.0
Cc1ccc(/C=C/c2onc(C)c2S(=O)(=O)N2CCC(C(=O)NCc3ccc(OC(C)C)cc3)CC2)cc1	none
CC12CCC(=O)N1C(C(=O)Nc1ccccc1F)CS2 (configuration not stated)	none
N#Cc1ccc(S(=O)(=O)N2CCCN(c3ccc(C(F)(F)F)cn3)CC2)cc1	D1 antagonist -36
Cc1cccc(Nc2nc3c(S(=O)(=O)c4ccc(Br)cc4)nnn3c3ccsc23)c1C	none
COc1ccc(OC)c(NC(=O)NCCN2CCN(c3ccccc3)CC2)c1	D1 antagonist -54.1
Cc1c(C)n(Cc2ccc(F)cc2)c2ccc(C(=O)NCCCN3CCOCC3)cc12	D1 antagonist -37
Cc1cc2c(c(=O)n1Cc1ccccc1)C1O[C@](c3ccsc3)(Cc3ccccc31)O2	none
CCCOc1ccc(C2C(=O)N(C3CCCCCC3)CC(=O)N2CCC)cc1OC (configuration not stated)	none
Cc1cccc(NC(=O)c2ccc(Cn3nc(N4CCN(c5ccccc5)CC4)ccc3=O)o2)c1C	none
O=C(Nc1ccc(Nc2ccccc2)cc1)c1c(F)c(F)c(F)c(F)c1F	D1 antagonist -30.6
O=[N+]([O-])c1ccc(N2CCN(c3ccc(F)cc3)CC2)cc1	none
Cc1cc(C)n(CCN(C)C(=O)c2cc(COc3c(F)cccc3F)on2)n1	D1 antagonist -50.0
CC1(c2ccc(OC(F)F)cc2)NC(=O)N(/N=C/c2c(O)ccc3ccccc23)C1=O (configuration not stated)	D1 ag 31.5
Cc1c(C#N)c(N)nc2c3c(sc12)NC(=O)CC3c1ccccc1 (configuration not stated)	TRHR PAM 35.9
COc1cc(/C=C2/C(=O)NN(c3cccc(C)c3)C2=O)cc([N+](=O)[O-])c1O	none
Cc1ccc(-c2csc3ncnc(N4CCN(S(=O)(=O)c5cccs5)CC4)c23)cc1	none
O=C(c1ccc(F)cc1)N1CCC2(CC1)NCCc1[nH]cnc12	none
Cc1ccc(NC(=O)CN2C(=O)COc3ccc(S(=O)(=O)NC4CCCC4)cc32)cc1N(C)C	none
CCOc1ccccc1NC(=O)c1c(NCc2ccc(C)o2)sc2c1CCCCC2	none
COc1ccc(C2c3c(-c4ccccc4)n[nH]c3C(=O)N2c2ccc(C(=O)O)cc2)c(OC)c1 (configuration not stated)	D1 antagonist -35
O=C(O)CCCN1C(=O)/C(=C/c2cn(-c3ccccc3)nc2-c2cccs2)SC1=S	D1 antagonist -36.6, D1 ag 50.6
O=C(Nc1cccc(C(F)(F)F)c1)c1ccc(Cn2cc(Br)cn2)o1	D1 antagonist -31, D1 ag 34
COc1ccc(/C=C/c2nc(C#N)c(NCc3ccc(C)cc3)o2)cc1OC	none
CCCCNC(=O)C1CC(c2cccc(F)c2)=NO1 (configuration not stated)	D1 antagonist -45
O=C(c1cccc(F)c1)N1CCCc2ccccc21	none
CSc1cccc(CN2CCC(CO)(Cc3cccc(C(F)(F)F)c3)CC2)c1	D1 ag 41
Cc1nn2c(=O)cc(COC(=O)c3cccs3)nc2s1	none
CCOC(=O)c1c(C)[nH]c(CCC(=O)Nc2ccc(Cl)cc2C)c1C	none
Cc1cccc(NC(=O)CSc2nc(-c3ccccc3)cc(=O)[nH]2)c1C	none
O=C(COC(=O)CCc1ccc(S(=O)(=O)N2CCOCC2)cc1)Nc1ccc(Cl)cn1	D1 ag 36!

High-throughput results as filed in PubChem BioAssay.
